For 3 compounds, outcome results are on record in PubChem BioAssay (EPA / NIEHS).

Records with an inconclusive call do not appear. The source made the active and inactive calls. Rule for the calls, unless noted: active = hit-call score of the fitted dose curve at least 0.9, where 1 is the maximum; inconclusive = response in the unintended direction; inactive = score below 0.9.

Chain of THRB (gene 7068) (P10828 whole entry, looked up, the tested form may be a part): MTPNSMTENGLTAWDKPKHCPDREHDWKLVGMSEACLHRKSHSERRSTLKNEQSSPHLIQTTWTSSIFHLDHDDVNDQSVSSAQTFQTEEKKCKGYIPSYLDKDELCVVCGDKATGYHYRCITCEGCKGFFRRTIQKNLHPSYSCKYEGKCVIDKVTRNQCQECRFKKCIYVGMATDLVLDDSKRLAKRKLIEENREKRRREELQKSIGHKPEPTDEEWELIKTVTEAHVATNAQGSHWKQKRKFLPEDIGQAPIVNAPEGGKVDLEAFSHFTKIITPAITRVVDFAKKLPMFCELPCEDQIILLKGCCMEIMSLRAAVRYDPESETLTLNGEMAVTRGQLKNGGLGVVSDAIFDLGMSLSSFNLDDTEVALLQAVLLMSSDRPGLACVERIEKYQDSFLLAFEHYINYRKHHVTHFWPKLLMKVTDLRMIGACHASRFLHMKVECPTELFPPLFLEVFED
Chain of Retinoic acid receptor RXR-alpha (Homo sapiens) (P19793 whole entry, looked up): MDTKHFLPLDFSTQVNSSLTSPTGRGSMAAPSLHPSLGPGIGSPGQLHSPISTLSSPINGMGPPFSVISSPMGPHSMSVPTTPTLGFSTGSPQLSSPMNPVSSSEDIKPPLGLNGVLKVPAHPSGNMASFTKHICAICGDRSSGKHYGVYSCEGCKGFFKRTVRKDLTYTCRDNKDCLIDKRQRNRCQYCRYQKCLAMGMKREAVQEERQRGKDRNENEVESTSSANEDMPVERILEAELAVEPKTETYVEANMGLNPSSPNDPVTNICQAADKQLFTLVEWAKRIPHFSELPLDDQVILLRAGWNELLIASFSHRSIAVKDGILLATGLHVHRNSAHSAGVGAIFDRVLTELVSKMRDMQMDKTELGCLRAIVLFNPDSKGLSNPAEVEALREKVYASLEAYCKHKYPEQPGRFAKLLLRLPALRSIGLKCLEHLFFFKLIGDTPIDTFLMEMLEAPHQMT

Tested on in one assay: not listed separately
Briefly: TOX21_TRB_BLA_Agonist_Followup_viability: Viability Assessment in the Tox21 Thyroid Hormone Receptor beta Agonism Beta-lactamase (BLA) Follow-Up Assay (AID 2283956). The essentials:
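TRb-bla HEK293T cells (GAL4-DBD/human TRb LBD) in 2% charcoal-stripped FBS medium were exposed 18 h at 37C to 11 concentrations in triplicate. CellTiter-Glo ATP luminescence was read after 30 min at room temperature, with bidirectional fitting against DMSO.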
With `CC(Cc1ccc(OCC(=O)O)cc1)NCC(O)c1csc(C(F)(F)F)n1` (configuration not stated), the result was inactive.
Take `O=C(O)C(Cl)Cl`: the outcome was inactive.
Still for that read-out and setting: for `CCC1(c2ccccc2)C(=O)N=C(O)NC1=O` (configuration not stated) the value was “inactive”.

A further assay addresses THRB (gene 7068) (UniProt P10828). Put plainly: TOX21_TRB_COA_Agonist_Followup_ratio: Tox21 Thyroid Hormone Receptor beta Agonism through Coactivator Recruitment Follow-Up Assay, Ratio (AID 2283963; active = hit-call score of the fitted dose curve at least 0.9, where 1 is the maximum; inactive = score below 0.9). The gist of the method: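 GST-TRb LBD 5.0 nM + 0.10% BSA + cpd; add fluorescein-SRC-2 200 nM / Tb anti-GST Ab 2 nM; TR-FRET ex 340, em 520:495; norm DMSO 0%, T3 100%.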
In the case of `CC(Cc1ccc(OCC(=O)O)cc1)NCC(O)c1csc(C(F)(F)F)n1` (configuration not stated), the result was inactive.
Same read-out and setting: next, `O=C(O)C(Cl)Cl`: “inactive”; `CCC1(c2ccccc2)C(=O)N=C(O)NC1=O` (configuration not stated): “inactive”.

For another assay, the target named is Retinoic acid receptor RXR-alpha (Homo sapiens) (UniProt P19793). Briefly: TOX21_TR_RXR_BLA_Agonist_Followup_ratio: Tox21 Thyroid Hormone Receptor beta Retinoid X Receptor alpha (RXRa) Agonism Beta-lactamase (BLA) Follow-Up Assay, Ratio (AID 2283968). The essentials:
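HEK293T RXRa-bla, qHTS; cpd 11-pt conc. in triplicate, 16 h 37C/5% CO2; CCF4-AM 2 h RT; ratio 460:530 nm; agonist direction vs DMSO; 9-cis retinoic acid as positive control.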
Take `CC(Cc1ccc(OCC(=O)O)cc1)NCC(O)c1csc(C(F)(F)F)n1` (configuration not stated): the result was inactive.
On the same count and under the same terms, next, `O=C(O)C(Cl)Cl`: “inactive”.
Take `CCC1(c2ccccc2)C(=O)N=C(O)NC1=O` (configuration not stated): the outcome was inactive.

Tested on in a further assay: not listed separately
Briefly: TOX21_TR_RXR_BLA_Agonist_Followup_viability: Viability Assessment in the Tox21 Thyroid Hormone Receptor beta Retinoid X Receptor alpha (RXRa) Agonism Beta-lactamase (BLA) Follow-Up Assay (AID 2283970). The essentials: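 Cells: HEK293T RXRa-UAS-bla, 2,500/well; medium phenol red-free DMEM + 2% charcoal-stripped FBS; 16h, 37C/5% CO2; qHTS concentration series. Read: CellTiter-Glo luminescence (ATP); bidirectional fit, DMSO = baseline.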
`CC(Cc1ccc(OCC(=O)O)cc1)NCC(O)c1csc(C(F)(F)F)n1` (configuration not stated): the compound was classed as inactive.
Regarding `O=C(O)C(Cl)Cl`, the result was inactive.
The same measure, in the same setting: for `CCC1(c2ccccc2)C(=O)N=C(O)NC1=O` (configuration not stated) the value was “inactive”.
